Reference: the supplement of paper PMC6411743
± gives the standard deviation of the averaged measurements. Targets with the largest changes are over-represented here; the source holds about 5,400 in all.

Compound: Nc1nc2c(ncn2[C@@H]2O[C@H](COP(=O)(O)OP(=O)(O)OP(=O)(O)O)[C@@H](O)[C@H]2O)c(=O)[nH]1 [guanosine triphosphate]
Assay: NP40-soluble protein abundance relative to vehicle (solubility fold change) (ratio); higher = more soluble protein in presence of GTP
Method in brief: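 Crude Jurkat lysate, prepared by Dounce homogenisation, was exposed to eight concentrations from 0.1 to 10 mM for 10 min at room temperature and then 3 min at 37 °C. Solubilisation used 0.8% NP40 with benzonase for 60 min at 4 °C, followed by ultracentrifugation and TMT labelling of the supernatant for LC-MS/MS. After vsn normalisation of intensities, each value is the fold change against the detergent-processed vehicle within each replicate, across three independent experiments.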

Sequence of UniProt P07766 (P07766 whole entry, one chain of several): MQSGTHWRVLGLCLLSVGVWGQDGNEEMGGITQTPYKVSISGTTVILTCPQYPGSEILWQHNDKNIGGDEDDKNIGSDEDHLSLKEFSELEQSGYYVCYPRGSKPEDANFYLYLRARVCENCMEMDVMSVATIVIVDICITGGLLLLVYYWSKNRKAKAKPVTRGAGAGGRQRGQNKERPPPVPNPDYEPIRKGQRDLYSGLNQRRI
Sequence of UniProt O15372 (O15372 whole entry, one chain of several): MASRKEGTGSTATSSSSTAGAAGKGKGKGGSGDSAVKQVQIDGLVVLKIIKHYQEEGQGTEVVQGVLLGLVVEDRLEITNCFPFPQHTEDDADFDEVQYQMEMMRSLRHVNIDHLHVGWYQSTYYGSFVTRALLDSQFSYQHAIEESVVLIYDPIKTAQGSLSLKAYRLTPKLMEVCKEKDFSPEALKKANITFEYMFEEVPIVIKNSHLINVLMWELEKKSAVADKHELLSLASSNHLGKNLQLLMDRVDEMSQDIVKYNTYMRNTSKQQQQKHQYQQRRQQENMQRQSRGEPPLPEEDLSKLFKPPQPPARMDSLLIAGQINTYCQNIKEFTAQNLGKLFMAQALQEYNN
Sequence of UniProt P10242 (P10242 whole entry, one chain of several): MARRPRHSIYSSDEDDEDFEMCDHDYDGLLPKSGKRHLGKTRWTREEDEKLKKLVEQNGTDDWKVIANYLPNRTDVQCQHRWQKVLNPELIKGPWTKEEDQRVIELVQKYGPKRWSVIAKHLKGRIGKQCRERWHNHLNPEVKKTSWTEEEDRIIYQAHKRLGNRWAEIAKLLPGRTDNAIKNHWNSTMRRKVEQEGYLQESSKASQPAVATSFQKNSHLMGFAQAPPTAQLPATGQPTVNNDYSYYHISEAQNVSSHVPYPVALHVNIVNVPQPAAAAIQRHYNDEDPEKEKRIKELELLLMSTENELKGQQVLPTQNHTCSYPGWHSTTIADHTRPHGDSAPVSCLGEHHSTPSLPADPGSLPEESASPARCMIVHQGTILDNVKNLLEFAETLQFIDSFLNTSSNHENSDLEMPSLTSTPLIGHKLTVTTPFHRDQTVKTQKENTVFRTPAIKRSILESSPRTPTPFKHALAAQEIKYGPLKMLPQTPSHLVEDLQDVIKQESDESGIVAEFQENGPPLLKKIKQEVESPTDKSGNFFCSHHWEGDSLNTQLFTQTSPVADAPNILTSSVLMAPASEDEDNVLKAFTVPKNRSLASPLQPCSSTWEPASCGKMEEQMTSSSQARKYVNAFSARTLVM
Sequence of UniProt O94880 (O94880 whole entry, one chain of several): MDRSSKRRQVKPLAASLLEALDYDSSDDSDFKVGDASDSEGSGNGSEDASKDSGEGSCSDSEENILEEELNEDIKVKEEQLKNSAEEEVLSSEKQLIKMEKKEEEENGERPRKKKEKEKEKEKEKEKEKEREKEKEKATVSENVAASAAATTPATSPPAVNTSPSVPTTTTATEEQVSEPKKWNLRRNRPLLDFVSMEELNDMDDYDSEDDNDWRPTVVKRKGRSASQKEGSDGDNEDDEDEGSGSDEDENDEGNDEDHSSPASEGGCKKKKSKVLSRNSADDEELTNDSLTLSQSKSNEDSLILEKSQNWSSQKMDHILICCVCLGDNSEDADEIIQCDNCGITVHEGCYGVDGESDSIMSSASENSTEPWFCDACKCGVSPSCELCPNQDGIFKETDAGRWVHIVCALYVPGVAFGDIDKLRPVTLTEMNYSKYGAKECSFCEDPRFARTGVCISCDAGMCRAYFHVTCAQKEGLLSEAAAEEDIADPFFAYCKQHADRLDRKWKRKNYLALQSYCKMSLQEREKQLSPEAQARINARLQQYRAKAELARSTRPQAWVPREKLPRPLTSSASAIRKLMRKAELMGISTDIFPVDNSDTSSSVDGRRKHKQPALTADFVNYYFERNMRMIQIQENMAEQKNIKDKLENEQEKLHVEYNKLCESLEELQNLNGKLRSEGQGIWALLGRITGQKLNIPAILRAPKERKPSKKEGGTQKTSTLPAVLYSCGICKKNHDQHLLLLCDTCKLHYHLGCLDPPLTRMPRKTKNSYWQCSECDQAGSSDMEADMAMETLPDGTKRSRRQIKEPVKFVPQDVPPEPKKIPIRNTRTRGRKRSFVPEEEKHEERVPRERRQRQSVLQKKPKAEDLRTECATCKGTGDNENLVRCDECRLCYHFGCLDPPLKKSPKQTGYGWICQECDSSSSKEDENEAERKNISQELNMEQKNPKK
Sequence of UniProt Q14202 (Q14202 whole entry, one chain of several): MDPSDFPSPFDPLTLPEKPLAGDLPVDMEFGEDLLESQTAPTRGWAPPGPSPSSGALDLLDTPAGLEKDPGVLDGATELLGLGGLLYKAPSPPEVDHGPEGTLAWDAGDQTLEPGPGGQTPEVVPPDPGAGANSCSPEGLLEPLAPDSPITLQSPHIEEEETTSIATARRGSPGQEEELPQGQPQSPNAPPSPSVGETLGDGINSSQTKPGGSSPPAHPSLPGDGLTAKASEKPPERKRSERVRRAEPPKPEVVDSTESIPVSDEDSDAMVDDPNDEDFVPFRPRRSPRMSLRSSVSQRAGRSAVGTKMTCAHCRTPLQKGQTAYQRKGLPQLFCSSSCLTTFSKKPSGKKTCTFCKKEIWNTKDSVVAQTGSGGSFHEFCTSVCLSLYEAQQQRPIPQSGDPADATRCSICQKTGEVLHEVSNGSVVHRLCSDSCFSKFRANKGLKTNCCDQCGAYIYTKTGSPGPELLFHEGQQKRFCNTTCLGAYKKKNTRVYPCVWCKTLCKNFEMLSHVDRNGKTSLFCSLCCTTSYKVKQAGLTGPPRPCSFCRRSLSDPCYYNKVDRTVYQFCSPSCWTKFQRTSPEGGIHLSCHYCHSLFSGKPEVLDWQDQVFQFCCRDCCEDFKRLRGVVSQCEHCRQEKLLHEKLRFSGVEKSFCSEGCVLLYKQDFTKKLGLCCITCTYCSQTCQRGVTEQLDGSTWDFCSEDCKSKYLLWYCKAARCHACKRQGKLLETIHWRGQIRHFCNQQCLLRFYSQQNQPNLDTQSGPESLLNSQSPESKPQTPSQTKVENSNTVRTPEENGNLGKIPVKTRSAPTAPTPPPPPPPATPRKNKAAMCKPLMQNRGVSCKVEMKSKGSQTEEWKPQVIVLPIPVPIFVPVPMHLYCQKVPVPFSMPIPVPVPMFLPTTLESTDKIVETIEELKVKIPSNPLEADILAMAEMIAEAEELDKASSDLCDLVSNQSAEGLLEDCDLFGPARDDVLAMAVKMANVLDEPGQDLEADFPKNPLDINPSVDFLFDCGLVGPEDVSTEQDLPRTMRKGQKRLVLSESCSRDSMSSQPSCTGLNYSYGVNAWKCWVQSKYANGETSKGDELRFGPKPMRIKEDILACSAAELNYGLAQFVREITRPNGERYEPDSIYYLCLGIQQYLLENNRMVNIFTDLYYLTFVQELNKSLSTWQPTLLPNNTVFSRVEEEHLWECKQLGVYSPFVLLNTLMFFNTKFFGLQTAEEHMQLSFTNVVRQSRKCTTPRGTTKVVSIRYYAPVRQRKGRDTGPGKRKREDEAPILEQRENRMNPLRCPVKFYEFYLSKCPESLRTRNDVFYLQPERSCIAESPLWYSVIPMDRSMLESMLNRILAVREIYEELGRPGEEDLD
Sequence of UniProt Q6NVY1 (Q6NVY1 whole entry, one chain of several): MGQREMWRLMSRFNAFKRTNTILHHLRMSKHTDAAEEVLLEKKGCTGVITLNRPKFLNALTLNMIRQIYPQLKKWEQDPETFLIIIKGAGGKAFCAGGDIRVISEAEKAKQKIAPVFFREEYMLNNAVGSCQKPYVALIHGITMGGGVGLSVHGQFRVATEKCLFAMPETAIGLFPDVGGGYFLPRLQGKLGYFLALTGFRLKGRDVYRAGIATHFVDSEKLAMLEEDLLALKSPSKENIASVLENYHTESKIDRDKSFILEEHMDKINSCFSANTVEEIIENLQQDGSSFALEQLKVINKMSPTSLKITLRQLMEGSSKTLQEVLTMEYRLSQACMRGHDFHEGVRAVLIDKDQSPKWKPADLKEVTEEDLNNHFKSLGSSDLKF
Sequence of UniProt Q9BTT0 (Q9BTT0 whole entry, one chain of several): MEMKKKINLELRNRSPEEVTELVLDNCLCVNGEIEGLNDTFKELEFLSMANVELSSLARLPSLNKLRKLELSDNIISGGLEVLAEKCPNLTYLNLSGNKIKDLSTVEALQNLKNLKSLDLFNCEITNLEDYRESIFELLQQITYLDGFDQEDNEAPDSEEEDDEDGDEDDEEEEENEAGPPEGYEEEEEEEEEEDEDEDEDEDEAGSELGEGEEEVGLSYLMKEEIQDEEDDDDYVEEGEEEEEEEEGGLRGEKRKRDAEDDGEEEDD
Sequence of UniProt P01850 (P01850 whole entry): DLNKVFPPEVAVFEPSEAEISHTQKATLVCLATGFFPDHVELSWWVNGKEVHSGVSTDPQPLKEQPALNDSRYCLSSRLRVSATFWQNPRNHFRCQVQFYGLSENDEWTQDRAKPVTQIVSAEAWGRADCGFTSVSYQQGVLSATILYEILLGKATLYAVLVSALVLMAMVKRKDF
Sequence of UniProt O43708 (O43708 whole entry, one chain of several): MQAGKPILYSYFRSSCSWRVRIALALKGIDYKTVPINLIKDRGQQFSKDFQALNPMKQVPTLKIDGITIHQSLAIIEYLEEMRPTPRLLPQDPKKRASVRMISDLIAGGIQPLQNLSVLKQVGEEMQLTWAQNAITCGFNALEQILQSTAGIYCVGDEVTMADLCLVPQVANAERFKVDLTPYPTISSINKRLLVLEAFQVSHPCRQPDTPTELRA
Sequence of UniProt Q9H0W9 (Q9H0W9 whole entry, one chain of several): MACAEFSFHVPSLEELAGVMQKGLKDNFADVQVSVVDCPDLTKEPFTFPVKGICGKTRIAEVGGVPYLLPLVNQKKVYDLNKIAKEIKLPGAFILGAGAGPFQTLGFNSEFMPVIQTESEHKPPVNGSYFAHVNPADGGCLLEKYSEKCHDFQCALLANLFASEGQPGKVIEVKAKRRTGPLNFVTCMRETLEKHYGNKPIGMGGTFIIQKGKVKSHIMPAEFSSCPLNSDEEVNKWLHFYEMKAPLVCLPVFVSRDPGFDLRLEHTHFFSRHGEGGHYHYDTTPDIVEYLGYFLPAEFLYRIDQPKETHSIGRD

Target	NP40-soluble protein abundance (concentration: 0.1mM)	NP40-soluble protein abundance (concentration: 0.5mM)	NP40-soluble protein abundance (concentration: 1mM)	NP40-soluble protein abundance (concentration: 2mM)	NP40-soluble protein abundance (concentration: 4mM)	NP40-soluble protein abundance (concentration: 6mM)	NP40-soluble protein abundance (concentration: 8mM)	NP40-soluble protein abundance (concentration: 10mM)
E9PPH5|Q9BTT0|Q9BTT0-3 (UniProt Q9BTT0)	0.838 ± 0.058	0.874 ± 0.062	0.978 ± 0.05	0.94 ± 0.045	0.937 ± 0.056	0.946 ± 0.037	0.958 ± 0.038	1.08 ± 0.079
G3XAG1|Q96ME7|Q96ME7-3 (UniProt Q96ME7)	1.1 ± 0.013	1.17 ± 0.055	1.27 ± 0.04	1.445 ± 0.014	1.74 ± 0.059	1.88 ± 0.079	2.01 ± 0.13	2.17 ± 0.081
G3V5T0|O43708 (UniProt O43708)	0.95 ± 0.046	0.961 ± 0.087	0.879 ± 0.058	0.867 ± 0.063	0.848 ± 0.068	0.854 ± 0.076	0.819 ± 0.096	0.815 ± 0.091
D6RIH7|Q9UM22 (UniProt Q9UM22)	0.918 ± 0.11	0.931 ± 0.14	0.91 ± 0.12	0.896 ± 0.13	0.902 ± 0.12	0.908 ± 0.13	0.88 ± 0.085	0.889 ± 0.11
A0A087WXI1|Q6NVY1 (UniProt Q6NVY1)	0.948 ± 0.045	0.945 ± 0.042	0.909 ± 0.082	0.875 ± 0.083	0.863 ± 0.087	0.867 ± 0.092	0.861 ± 0.096	0.841 ± 0.096
E9PSH8|P07766 (UniProt P07766)	0.955 ± 0.049	0.991 ± 0.076	0.986 ± 0.071	0.958 ± 0.085	0.962 ± 0.082	0.96 ± 0.082	0.978 ± 0.068	0.983 ± 0.11
A6NHB5|A6NHN7|Q14202|Q14202-2 (UniProt Q14202)	1.08 ± 0.056	1.12 ± 0.075	1.18 ± 0.092	1.31 ± 0.14	1.37 ± 0.16	1.4 ± 0.15	1.46 ± 0.15	1.42 ± 0.16
A0A0U1RRH6|O94880|O94880-2 (UniProt O94880)	1.05 ± 0.095	1.07 ± 0.14	1.15 ± 0.12	1.16 ± 0.065	1.34 ± 0.12	1.46 ± 0.096	1.65 ± 0.25	1.78 ± 0.25
B3KS98|O15372 (UniProt O15372)	0.992 ± 0.07	1.01 ± 0.088	1.03 ± 0.075	1.08 ± 0.15	1.27 ± 0.25	1.42 ± 0.28	1.6 ± 0.34	1.8 ± 0.36
F5H269|Q9Y485 (UniProt Q9Y485)	0.991 ± 0.013	1.11 ± 0.081	1.05 ± 0.096	1.01 ± 0.087	1.04 ± 0.09	1.06 ± 0.088	1.12 ± 0.15	1.11 ± 0.11
A0A087WT99|Q9H0W9|Q9H0W9-2|E9PPB5|E9PQS1 (UniProt Q9H0W9)	0.993 ± 0.094	0.942 ± 0.069	0.925 ± 0.048	0.899 ± 0.068	0.872 ± 0.058	0.897 ± 0.087	0.901 ± 0.11	0.848 ± 0.053
A8MQB8|G3V0J0|Q06787|Q06787-2|Q06787-3|Q06787-4|Q06787-5|Q06787-6|Q06787-7|Q06787-8|Q06787-9 (UniProt Q06787)	1.05 ± 0.041	1.15 ± 0.048	1.05 ± 0.065	1.24 ± 0.0061	1.41 ± 0.093	1.71 ± 0.037	1.8 ± 0.048	2.1 ± 0.11
A0A087WWH3|Q9NZM4|Q9NZM4-2 (UniProt Q9NZM4)	1.06 ± 0.018	0.989 ± 0.1	1.16 ± 0.19	1.22 ± 0.1	1.22 ± 0.15	1.13 ± 0.33	1.2 ± 0.44	1.33 ± 0.38
A0A087WZV8|A0A0G2JN66 (UniProt P01850)	1.02 ± 0.032	1.04 ± 0.034	1.002 ± 0.0081	1.01 ± 0.042	1.01 ± 0.036	0.98 ± 0.023	0.977 ± 0.04	0.976 ± 0.046
F8W8G5|P10242|P10242-10|P10242-11|P10242-2|P10242-4|P10242-7|P10242-8|P10242-9 (UniProt P10242)	1.02 ± 0.063	1.04 ± 0.077	1.08 ± 0.073	1.08 ± 0.086	1.12 ± 0.037	1.12 ± 0.1	1.15 ± 0.044	1.13 ± 0.051
A0A087WY82|Q9Y624|Q9Y624-2 (UniProt Q9Y624)	1 ± 0.041	0.953 ± 0.1	0.979 ± 0.038	0.938 ± 0.059	0.851 ± 0.066	0.952 ± 0.01	0.858 ± 0.076	0.898 ± 0.011
E9PF32|H0YAY3|A2RUS2|A2RUS2-2 (UniProt A2RUS2)	1.1 ± 0.17	1.13 ± 0.069	1.05 ± 0.038	1.1 ± 0.19	1.1 ± 0.12	1.1 ± 0.011	1 ± 0.14	1.01 ± 0.11
